Data published in the supplement of paper PMC11732987, “Enantioselective OTUD7B fragment discovery through chemoproteomics screening and high-throughput optimisation” (Communications Chemistry, 2025).
A number with no mark means an inactive call.

What was measured:
Assay in all cases: log2 ratio of Biotin-Ahx-Ub-VS probe labelling (fragment/DMSO); higher = less target engagement (more negative = stronger competition), active = hit call of the paper (q ≤ 0.05, log2 ratio ≤ -1)
Conditions in all cases: compound concentration: 200 uM; treatment time: 3 h
[1] = target: T1, USP19 (UniProt O94966)
T1 sequence (whole entry): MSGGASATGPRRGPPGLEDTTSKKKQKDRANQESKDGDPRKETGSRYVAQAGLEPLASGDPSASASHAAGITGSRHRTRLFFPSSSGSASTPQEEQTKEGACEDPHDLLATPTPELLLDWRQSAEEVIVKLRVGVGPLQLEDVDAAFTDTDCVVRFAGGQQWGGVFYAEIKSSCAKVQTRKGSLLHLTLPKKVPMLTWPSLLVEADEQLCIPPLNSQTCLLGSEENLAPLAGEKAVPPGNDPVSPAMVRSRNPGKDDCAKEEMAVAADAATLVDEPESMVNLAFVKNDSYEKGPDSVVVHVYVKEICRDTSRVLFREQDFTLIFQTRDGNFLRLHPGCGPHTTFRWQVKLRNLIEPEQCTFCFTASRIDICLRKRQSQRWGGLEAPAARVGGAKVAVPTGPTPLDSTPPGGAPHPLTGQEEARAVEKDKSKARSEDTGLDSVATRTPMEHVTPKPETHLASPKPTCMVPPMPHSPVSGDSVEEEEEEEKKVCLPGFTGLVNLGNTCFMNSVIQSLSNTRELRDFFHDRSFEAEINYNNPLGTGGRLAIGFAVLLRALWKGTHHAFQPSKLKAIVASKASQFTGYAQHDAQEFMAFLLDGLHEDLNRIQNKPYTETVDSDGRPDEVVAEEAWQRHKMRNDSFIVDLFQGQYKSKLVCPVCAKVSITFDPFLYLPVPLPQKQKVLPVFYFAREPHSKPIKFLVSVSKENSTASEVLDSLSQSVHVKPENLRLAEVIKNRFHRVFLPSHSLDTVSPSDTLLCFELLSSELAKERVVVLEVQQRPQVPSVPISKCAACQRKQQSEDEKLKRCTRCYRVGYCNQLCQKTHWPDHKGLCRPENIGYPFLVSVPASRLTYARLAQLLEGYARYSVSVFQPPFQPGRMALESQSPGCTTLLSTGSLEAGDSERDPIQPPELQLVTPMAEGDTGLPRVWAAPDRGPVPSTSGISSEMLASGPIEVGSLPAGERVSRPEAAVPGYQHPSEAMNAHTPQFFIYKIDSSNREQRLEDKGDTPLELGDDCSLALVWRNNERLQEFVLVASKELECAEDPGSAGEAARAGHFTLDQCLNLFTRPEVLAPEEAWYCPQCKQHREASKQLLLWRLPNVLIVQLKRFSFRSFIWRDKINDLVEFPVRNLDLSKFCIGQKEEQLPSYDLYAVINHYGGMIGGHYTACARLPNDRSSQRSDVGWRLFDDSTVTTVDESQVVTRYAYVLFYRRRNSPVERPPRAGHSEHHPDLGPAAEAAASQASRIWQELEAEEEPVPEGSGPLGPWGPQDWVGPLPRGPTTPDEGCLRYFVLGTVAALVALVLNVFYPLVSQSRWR
In short: (§1)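 Each value is an average log2 ratio of fragment to vehicle, tested by unpaired t-test. The underlying Spectronaut label-free quantities were global-median-normalised, and only proteins with ≥2 unique peptides were included. Triplicate HEK293T lysate samples (495 µg) were exposed to fragment at 200 µM or vehicle for 3 h, then to Biotin-Ahx-Ub-VS at 0.5 µM final for 1 h, before NeutrAvidin enrichment of labelled DUBs, LysC and trypsin digestion, and diaPASEF LC-MS/MS.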

[2] = target: T2, USP22 (UniProt Q9UPT9)
T2 sequence (whole entry): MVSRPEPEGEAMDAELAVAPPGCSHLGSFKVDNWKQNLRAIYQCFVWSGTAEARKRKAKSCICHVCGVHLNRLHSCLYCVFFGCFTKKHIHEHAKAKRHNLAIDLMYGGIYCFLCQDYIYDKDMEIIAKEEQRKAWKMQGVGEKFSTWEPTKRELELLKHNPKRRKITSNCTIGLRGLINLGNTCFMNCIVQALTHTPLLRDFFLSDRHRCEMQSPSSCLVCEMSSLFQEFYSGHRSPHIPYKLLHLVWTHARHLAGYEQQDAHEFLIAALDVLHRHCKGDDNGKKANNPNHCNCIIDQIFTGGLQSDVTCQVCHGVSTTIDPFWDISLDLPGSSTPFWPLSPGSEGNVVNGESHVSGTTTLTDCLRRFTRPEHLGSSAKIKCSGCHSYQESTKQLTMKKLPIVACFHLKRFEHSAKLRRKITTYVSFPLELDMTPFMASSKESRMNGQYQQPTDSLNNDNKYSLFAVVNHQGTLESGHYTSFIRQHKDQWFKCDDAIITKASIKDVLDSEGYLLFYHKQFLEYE
In short: as §1

[3] = target: USP24 (UniProt Q9UPU5)
Sequence of USP24 (Q9UPU5 whole entry): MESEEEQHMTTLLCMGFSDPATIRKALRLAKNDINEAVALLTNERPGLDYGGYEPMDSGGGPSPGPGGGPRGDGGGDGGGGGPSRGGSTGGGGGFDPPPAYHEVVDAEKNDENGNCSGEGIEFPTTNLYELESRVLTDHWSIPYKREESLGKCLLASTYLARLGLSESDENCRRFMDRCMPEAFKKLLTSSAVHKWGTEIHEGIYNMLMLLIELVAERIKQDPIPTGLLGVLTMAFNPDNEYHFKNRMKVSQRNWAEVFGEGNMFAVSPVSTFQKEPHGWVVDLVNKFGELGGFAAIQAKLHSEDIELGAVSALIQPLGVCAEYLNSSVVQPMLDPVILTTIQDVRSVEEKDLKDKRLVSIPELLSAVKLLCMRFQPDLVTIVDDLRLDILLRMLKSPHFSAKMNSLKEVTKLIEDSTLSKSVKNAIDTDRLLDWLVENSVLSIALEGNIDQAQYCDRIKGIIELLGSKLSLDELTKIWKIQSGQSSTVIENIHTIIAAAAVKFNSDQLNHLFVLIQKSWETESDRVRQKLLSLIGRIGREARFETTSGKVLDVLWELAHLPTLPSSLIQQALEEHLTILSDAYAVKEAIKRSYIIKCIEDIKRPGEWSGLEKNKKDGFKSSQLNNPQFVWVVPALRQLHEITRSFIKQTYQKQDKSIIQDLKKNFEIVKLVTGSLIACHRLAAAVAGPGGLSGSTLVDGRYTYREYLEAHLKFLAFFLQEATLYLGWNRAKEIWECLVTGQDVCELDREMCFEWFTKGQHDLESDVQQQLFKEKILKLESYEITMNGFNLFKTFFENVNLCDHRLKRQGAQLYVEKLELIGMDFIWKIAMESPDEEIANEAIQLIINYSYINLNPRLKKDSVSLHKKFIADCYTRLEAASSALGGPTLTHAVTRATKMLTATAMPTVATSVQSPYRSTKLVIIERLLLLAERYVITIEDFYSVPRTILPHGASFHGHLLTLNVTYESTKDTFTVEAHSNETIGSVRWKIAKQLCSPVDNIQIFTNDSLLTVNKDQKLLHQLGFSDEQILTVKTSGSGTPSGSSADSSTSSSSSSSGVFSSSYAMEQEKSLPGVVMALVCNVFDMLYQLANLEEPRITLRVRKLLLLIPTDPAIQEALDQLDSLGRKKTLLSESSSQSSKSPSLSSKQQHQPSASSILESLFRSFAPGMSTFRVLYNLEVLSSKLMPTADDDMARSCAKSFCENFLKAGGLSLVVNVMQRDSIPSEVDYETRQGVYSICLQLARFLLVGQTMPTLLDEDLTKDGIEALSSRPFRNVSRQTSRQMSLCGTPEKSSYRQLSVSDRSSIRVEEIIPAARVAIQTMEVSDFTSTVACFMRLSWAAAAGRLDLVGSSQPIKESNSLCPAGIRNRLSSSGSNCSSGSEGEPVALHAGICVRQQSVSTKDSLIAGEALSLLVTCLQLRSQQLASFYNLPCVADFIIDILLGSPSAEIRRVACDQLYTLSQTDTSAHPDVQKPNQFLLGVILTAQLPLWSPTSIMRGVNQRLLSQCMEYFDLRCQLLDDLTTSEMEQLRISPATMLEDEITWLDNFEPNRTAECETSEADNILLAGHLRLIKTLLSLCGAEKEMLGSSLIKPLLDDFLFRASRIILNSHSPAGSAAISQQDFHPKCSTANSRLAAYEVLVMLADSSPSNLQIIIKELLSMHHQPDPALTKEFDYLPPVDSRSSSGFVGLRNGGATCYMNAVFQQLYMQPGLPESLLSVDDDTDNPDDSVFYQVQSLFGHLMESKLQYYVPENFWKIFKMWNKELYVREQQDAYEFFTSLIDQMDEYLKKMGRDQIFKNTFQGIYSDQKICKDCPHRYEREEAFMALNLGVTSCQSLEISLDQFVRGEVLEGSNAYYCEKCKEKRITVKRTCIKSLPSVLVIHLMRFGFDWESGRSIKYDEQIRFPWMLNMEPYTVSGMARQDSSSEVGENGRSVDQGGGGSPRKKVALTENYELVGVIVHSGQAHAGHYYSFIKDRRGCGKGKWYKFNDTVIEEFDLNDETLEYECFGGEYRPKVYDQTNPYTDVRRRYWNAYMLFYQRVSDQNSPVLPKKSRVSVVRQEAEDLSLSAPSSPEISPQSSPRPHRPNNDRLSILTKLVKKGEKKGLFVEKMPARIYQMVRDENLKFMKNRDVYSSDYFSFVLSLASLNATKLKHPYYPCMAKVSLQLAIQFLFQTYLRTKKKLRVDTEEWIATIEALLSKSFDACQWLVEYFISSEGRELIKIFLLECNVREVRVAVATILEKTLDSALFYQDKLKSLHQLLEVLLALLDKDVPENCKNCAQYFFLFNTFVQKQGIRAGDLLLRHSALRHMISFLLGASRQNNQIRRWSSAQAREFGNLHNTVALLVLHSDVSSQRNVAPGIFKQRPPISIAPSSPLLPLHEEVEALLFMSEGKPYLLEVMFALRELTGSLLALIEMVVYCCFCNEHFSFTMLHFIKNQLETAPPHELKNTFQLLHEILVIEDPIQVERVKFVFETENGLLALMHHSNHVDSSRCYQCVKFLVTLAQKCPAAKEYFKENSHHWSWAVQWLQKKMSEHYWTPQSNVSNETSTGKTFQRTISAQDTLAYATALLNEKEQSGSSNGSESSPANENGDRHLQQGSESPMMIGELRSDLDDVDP
In short: as §1

[4] = target: T3, USP25 (UniProt Q9UHP3)
T3 sequence (whole entry): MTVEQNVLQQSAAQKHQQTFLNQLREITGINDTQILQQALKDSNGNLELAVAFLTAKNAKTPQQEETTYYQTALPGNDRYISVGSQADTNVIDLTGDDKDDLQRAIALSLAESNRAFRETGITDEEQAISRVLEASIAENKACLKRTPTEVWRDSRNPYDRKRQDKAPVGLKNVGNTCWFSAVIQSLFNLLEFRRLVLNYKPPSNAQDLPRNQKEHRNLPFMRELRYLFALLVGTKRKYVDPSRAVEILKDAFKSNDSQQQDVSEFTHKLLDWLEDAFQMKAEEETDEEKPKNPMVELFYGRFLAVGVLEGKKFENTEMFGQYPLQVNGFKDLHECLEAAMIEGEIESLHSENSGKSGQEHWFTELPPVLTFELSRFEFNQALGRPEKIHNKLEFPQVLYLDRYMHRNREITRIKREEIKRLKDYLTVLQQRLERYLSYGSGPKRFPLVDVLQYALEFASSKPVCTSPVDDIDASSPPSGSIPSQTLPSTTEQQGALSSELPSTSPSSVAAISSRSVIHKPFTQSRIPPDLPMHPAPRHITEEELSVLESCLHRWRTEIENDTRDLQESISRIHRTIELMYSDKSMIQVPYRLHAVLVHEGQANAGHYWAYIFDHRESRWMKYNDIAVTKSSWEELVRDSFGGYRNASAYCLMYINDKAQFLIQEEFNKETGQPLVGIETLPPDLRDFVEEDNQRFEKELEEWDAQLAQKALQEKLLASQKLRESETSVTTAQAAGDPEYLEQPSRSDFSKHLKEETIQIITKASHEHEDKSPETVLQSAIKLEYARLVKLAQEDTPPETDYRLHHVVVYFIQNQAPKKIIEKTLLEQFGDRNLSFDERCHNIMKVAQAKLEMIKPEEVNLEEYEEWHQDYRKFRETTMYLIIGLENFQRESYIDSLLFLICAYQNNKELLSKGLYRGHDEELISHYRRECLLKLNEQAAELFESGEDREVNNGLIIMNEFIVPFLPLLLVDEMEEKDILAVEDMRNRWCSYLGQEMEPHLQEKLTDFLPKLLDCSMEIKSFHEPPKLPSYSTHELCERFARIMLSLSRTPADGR
In short: as §1

[5] = target: T4, USP28 (UniProt Q96RU2)
T4 sequence (whole entry): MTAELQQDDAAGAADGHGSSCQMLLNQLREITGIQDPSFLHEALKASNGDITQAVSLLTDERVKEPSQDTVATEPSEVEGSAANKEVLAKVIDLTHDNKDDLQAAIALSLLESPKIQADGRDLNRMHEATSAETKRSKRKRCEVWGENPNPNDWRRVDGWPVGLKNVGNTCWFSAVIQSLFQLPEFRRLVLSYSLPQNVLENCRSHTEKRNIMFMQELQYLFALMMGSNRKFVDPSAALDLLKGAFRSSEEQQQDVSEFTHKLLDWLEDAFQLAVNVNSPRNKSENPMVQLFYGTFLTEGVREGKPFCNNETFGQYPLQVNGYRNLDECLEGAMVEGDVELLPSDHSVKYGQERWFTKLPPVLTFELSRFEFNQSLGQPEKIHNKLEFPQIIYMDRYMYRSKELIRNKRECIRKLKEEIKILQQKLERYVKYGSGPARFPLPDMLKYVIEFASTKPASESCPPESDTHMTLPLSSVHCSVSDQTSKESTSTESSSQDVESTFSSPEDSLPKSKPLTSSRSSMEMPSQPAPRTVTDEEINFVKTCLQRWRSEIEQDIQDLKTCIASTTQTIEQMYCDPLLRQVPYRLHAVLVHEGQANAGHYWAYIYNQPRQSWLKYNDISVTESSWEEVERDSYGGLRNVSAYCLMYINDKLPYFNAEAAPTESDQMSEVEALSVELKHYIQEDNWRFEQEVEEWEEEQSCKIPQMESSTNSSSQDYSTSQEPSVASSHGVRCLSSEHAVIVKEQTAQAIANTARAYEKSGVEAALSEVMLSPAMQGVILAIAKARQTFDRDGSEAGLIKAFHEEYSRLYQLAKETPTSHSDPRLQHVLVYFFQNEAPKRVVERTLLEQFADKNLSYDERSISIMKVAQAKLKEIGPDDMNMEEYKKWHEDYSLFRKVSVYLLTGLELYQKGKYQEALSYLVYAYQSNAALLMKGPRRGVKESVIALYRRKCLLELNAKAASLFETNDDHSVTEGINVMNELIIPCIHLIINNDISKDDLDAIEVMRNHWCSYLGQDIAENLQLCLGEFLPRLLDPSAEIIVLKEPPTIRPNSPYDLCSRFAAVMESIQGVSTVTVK
In short: as §1

O=C(CCl)Nc1cc2c(cc1Cl)OCCO2
log2 ratio of Biotin-Ahx-Ub-VS probe labelling [1]: 0.00638
log2 ratio of Biotin-Ahx-Ub-VS probe labelling [2]: -0.112
log2 ratio of Biotin-Ahx-Ub-VS probe labelling [3]: -0.0527
log2 ratio of Biotin-Ahx-Ub-VS probe labelling [4]: -1.52 (active)
log2 ratio of Biotin-Ahx-Ub-VS probe labelling [5]: -1.81 (active)
